# This is part of a sample that, as a whole, favours compounds with a hit. Of some 83,000 tested, about 20% had one in any assay.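 Activity criterion: percent growth below 10, measured after cells in 96-well plates were exposed to a single compound concentration for 48 hours.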 Values without a mark were called inactive. The source made the active and inactive calls.
# System: HL-60(TB) leukemia
# Test: NCI-60 one-dose screen, 48 h (100 = growth as untreated, 0 = no growth, -100 = all killed)
# Details: 10 µM unless noted
row,Structure (SMILES),growth
1,c1ccc(N2c3nc4ccccc4cc3Sc3cc4ccccc4nc32)nc1,97.2%
2,CCCCCCNC(=O)Oc1ccc(/C(=C(/C)Cc2ccc(OC)cc2)c2ccc(OCCN3CCCCC3)cc2)cc1,57.9%
3,COc1cccc2c(=O)c3c(sc12)c(NCCCNCCO)nc1ccccc13,59.8%
4,C=CCn1c(SCC(=O)Nc2ccc(C(=O)/C=C/c3ccc(OC)cc3)cc2)nnc1-c1ccccc1,88.5%
5,O=S(=O)(NCCCNc1nccc(-c2c(-c3cccc(F)c3)nc3occn23)n1)c1ccc(F)cc1,5.83% (active)
6,C=C1c2c(C)nn(-c3ccc(NC(C)=O)cc3)c2N(C)C23CC1C1(C)c4c(C)nn(-c5ccc(NC(C)=O)cc5)c4N(C)C(C)(CC12)C3 (configuration not stated),-20.6% (active)
7,CCOC(=O)/C=C1\S/C(=N\Nc2cc(=O)[nH]c3ccccc23)N(c2ccccc2)C1=O,99.1%
8,C1=C(Cc2ccccc2)n2cnc3ncnc(c32)S1,75.1%
9,Cc1c(C(N)=O)sc2nc(C)n(/N=c3\scc(-c4ccccc4)n3Cc3ccccc3)c(=O)c12,-35.8% (active)
10,CCCCOc1ccc(NC(=O)n2nc(NC(C)=O)c3cc(NC(C)=O)ccc32)cc1,72.9%
11,Oc1ccc(-c2nc3ccc4[nH]ncc4c3c3c2CCCC3)c(F)c1,0.236% (active)
12,CC(C)(C)n1nc(C2CC2)c(Br)c1NC(=O)c1ccccc1F,104%
13,Cc1nc(C)c(C)nc1C,73.9%
14,CCN(CC)CCCC(C)Nc1cc(-c2cccc(OC(F)(F)F)c2)nc2ccc(N3CCCC3)cc12 (configuration not stated),-61% (active)
15,Cc1nc(-c2cn3c(n2)-c2ccc(-c4cnn(C(C)(C)C(N)=O)c4)cc2OCC3)n(C(C)C)n1,35.7%
16,CC(C(=O)O)n1c(O)c(C=Nc2cccnc2)sc1=S (configuration not stated),82.3%
17,COc1cccc(N2CCN(CC(=O)N3CCN(c4nnc(-c5ccc(Cl)cc5)c(-c5ccc(Cl)cc5)n4)CC3)CC2)c1,20.6%
18,COc1cccc(/C=C2\C=C(c3ccccc3)N(Cc3ccccc3)C2=O)c1,90.7%
19,COc1cc2c(cc1OCCCCCOc1ccc(-n3c(C)nc4ccccc4c3=O)cc1)N=C[C@@H]1CCCN1C2=O,-33.8% (active)

row,Structure (SMILES),growth
1,Clc1ccc(-n2ncc3c(NCCCN4CCOCC4)ncnc32)cc1,86%
2,COC1(OC)C2(Cl)C(Cl)=C(Cl)C1(Cl)C1COCC12 (configuration not stated),82.9%
3,N#CC(C#N)=Cc1cc2ccccc2nc1Oc1ccc(C(F)(F)F)cc1,78.4%
4,Cc1ccc([P+](Cc2ccc([N+](=O)[O-])cc2)(c2ccc(C)cc2)c2ccc(C)cc2)cc1,-43.8% (active)
5,O=C(c1ccccc1)N(C(=S)NCCc1ccc(Cl)cc1)c1ccccc1,54.4%
6,OC[C@H]1OC([S-])[C@H](O)[C@@H](O)[C@@H]1O.[Au+] (some centres not stated),95.1%
7,CC1=C/C(=N\N=C2/C=C(C)CC(C)(C)C2)CC(C)(C)C1,84.1%
8,Cc1ccc(NC(=O)Cn2c(Br)nc3c2c(=O)n(C)c(=O)n3C)cc1,102%
9,N#Cc1ccc(-c2ccc(-c3cccs3)o2)cc1F,89.3%
10,O=C1/C(=C\c2ccccc2)CN(C(=O)c2ccccc2)C/C1=C\c1ccccc1,29.6%
11,C=CCn1c(-c2ccc(-c3nc4ccc(C)cc4[nH]3)cc2)n[nH]c1=S,110%
12,CCC1=CC2CN(C1)Cc1c([nH]c3ccccc13)[C@@](C(=O)OC)(c1cc3c(cc1OC)N(C)[C@H]1[C@@](O)(C(=O)OC)[C@H](OC(C)=O)[C@]4(CC)C=CCN5CC[C@]31[C@@H]54)C2 (some centres not stated),-15.6% (active)
13,O=C(OC[C@@H]1CO1)c1cccc2c(=O)c3ccccc3[nH]c12,-51.4% (active)
14,O=C(O)C(=Cc1c2ccccc2cc2ccccc12)C(=O)O,110%
15,N#C/C(=C\c1ccc(Br)cc1)c1cc2ccccc2[nH]1,98.2%
16,CC(=O)n1c(-c2ccc(Cl)c(Cl)c2)cn(-c2ccc(Cl)cc2)c1=O,64.8%
17,Cc1nn(-c2ccc(F)cc2)c2ncnc(Nc3ccc(NC(=O)Nc4ccc(Cl)c(C(F)(F)F)c4)cc3)c12,13.2%
18,CC(=O)NNC(=S)/N=C\C(C(=O)c1ccccc1)=C(/O)c1ccccc1,103%

# Source: PubChem BioAssay (NCI)
